The list is not random: actives were taken first. Their share in the collection is about 0.9%.
PPARg SRC-1 ag: PPARgamma-driven SRC-1 recruitment agonism. activation, % at 8 µM. AID 631. 0.41% of 200,000 active. PPARgamma-SRC-1 coactivator recruitment biochemical assay; in the data active = activation above about 19%;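 also: 0% = DMSO and 100% = reference agonist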
Target sequence (P37231 whole entry, looked up): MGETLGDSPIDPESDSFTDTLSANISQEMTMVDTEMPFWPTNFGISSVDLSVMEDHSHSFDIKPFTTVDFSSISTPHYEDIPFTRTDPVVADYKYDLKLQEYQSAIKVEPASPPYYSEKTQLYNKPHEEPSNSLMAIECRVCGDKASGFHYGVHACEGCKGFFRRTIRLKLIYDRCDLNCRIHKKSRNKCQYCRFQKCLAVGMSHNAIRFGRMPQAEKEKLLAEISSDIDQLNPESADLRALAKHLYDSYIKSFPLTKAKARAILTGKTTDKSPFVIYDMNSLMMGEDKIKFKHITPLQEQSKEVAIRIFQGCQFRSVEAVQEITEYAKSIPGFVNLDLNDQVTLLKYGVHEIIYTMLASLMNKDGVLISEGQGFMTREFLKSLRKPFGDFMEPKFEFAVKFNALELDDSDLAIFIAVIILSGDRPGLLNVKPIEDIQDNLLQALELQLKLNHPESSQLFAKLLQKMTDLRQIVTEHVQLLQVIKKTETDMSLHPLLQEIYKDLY
PPARg SRC2 recr: promotes SRC-2 coactivator recruitment by human PPARgamma; activation, % at 8 µM; PPARgamma LBD-SRC-2 recruitment, biochemical; 0.34% of 200,000 active; P37231; in the data active = activation above about 22%;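 also: 0% = vehicle and 100% = reference agonist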
SRC2 TRFRET art: TR-FRET artefact, counter-screen to PPARgamma/SRC-2 agonist assay | active compounds read high | 0.4% of 200,000 active | TR-FRET ratio at 8 µM
SRC1 TRFRET art: counter-screen for PPARgamma SRC-1 recruitment agonists: TR-FRET artefact | 0.34% of 99,000 active | TR-FRET ratio at 8 µM | TR-FRET detection artefact counter-screen, emission ratio; active compounds read high; in the data active = TR-FRET ratio above about 2300
PPARg SRC-3 ag: PPARgamma-driven SRC-3 recruitment agonism. P37231. biochemical PPARgamma/SRC-3 coactivator recruitment assay. activation, % at 8 µM. 0.26% of 200,000 active. AID 731; in the data active = activation above about 23%;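 also: 0% = DMSO and 100% = reference agonist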
SRC3 TRFRET art: TR-FRET artefact, counter-screen to PPARgamma/SRC-3 agonist assay; TR-FRET ratio at 8 µM; PPARgamma/SRC-3 format; active compounds read high; 0.39% of 99,000 active; AID 1048
PPARg SRC2 ag: human PPARgamma SRC-2 recruitment agonism, confirmation | shares compounds with PPARg SRC-3 ag | biochemical SRC-2 recruitment by PPARgamma | activation, % at 8 µM | 52% of 790 active | AID 1297; in the data active = activation above about 22%;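 also: 0% = vehicle alone and 100% = reference agonist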
PPARg SRC1 ag: human PPARgamma SRC-1 recruitment agonism, confirmation; 43% of 790 active; activation, % at 8 µM; shares compounds with PPARg SRC-3 ag; PPARgamma–SRC-1 coactivator recruitment biochemical assay; AID 1300; in the data active = activation above about 20%;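 also: 0% = vehicle wells and 100% = reference agonist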
PPARg SRC3 ag: human PPARgamma SRC-3 recruitment agonism, confirmation; shares compounds with PPARg SRC-3 ag; biochemical PPARgamma-SRC-3 coactivator recruitment, agonist mode; activation, % at 8 µM; 29% of 790 active; in the data active = activation above about 24%;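 also: 0% = vehicle wells and 100% = reference agonist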
An asterisk follows results filed as active; nt = not tested or not shown. Rule as the data show it, unless noted: active = TR-FRET ratio above about 2000; inactive = the rest.

SMILES	PPARg SRC-1 ag	PPARg SRC2 recr	SRC2 TRFRET art	SRC1 TRFRET art	PPARg SRC-3 ag	SRC3 TRFRET art	PPARg SRC2 ag	PPARg SRC1 ag	PPARg SRC3 ag
COC(=O)c1cc2ccccn2c2c(C(=O)OC)c(C(=O)OC)cc1-2	8.8	5.8	1669	nt	3.1	nt	nt	nt	nt
O=C(CN1C(=O)c2ccccc2S1(=O)=O)Nc1ccccc1	-6.4	-6.7	1472	nt	-5.3	nt	nt	nt	nt
COC(=O)c1cc2c(C)c(C)c3ccccn3c-2c1C(=O)OC	18.5	31.8*	2102*	nt	35.3*	nt	7.1	6.7	4.4
COc1ccccc1NC(=O)C/C(C)=N/NC(=O)COc1c(Br)cc(Br)cc1OC	3.3	-2.3	1627	1710	3.0	1553	nt	nt	nt
CC(OC(=O)c1cc2sccc2n1C)C(=O)NCc1cccs1 (configuration not stated)	23.6*	1.0	1517	nt	7.8	nt	nt	nt	nt
O=C(O)CCCNC(=O)CCCNC(=O)C(c1ccccc1)c1ccccc1	-9.1	6.8	1364	1786	5.1	1463	nt	nt	nt
CCCCNC(=O)c1ccc2c(SCC(=O)O)c3c(nc2c1)CCCC3	-3.6	-3.6	1528	1557	-0.3	1511	nt	nt	nt
COc1ccc(Nc2ccc3c(c2)=NC2(CCCCC2)[N+]=3[O-])cc1	23.6*	19.1	2020*	nt	28.3*	nt	15.4	15.3	9.8
Cc1cc(C)cc(CSCC(=O)N/N=C/c2ccc(OCC(=O)NCc3ccco3)cc2)c1	7.5	10.5	1568	nt	25.4*	nt	1.9	0.2	0.6
CCN(CC)CCCNC(=O)CSc1c2c(nc3cc(Cl)ccc13)CCCC2	33.3*	34.4*	2152*	2550*	22.2	2400*	25.9*	19.4	16.7
CCOC(=O)c1c(=O)n(O)c2ccc(OC)cc2[n+]1[O-]	3.5	14.0	1548	nt	-0.7	nt	nt	nt	nt
CCSc1nnc(NC(=O)CCc2ccc(OC)cc2)s1	-4.0	-0.1	1594	1852	0.9	1785	nt	nt	nt
COC(=O)c1sccc1NC(=O)c1cc(-c2cccc(C)c2)nc2ccccc12	8.9	25.9*	2058*	nt	12.7	nt	1.6	4.6	2.0
CC(C)CC(=O)Nc1nnc(SCC(=O)NCc2ccc3c(c2)OCO3)s1	5.3	1.6	1542	1878	3.7	1405	nt	nt	nt
CCOC(=O)c1[nH]c2ccc(C)cc2c1N	3.3	10.5	1458	2128	5.8	1835	nt	nt	nt
O=[N+]([O-])c1ccc2[nH]c(O)c(N=NC(=S)NCC3CCCO3)c2c1 (configuration not stated)	3.2	-4.0	1299	1664	-6.2	1631	nt	nt	nt
Cc1ccc([N+](=O)[O-])cc1N(CC(=O)Nc1ccc(S(=O)(=O)Nc2cccc(C(F)(F)F)c2)cc1)S(C)(=O)=O	0.5	-1.0	1458	1880	2.0	1552	nt	nt	nt
Cc1cccc2nc(-c3ccccc3)nc(N3CCC(O)(c4ccc(Cl)cc4)CC3)c12	2.7	12.6	2045*	2070	9.2	1816	nt	nt	nt
COc1ccc(CNC(=O)COC(=O)c2cc(-c3ccc(Cl)s3)nc3ccccc23)cc1	12.8	22.9*	2696*	nt	17.4	nt	19.9	15.6	12.5
Cn1c(C(=O)O)c(CC(=O)N2CCC(Cc3ccccc3)CC2)c2ccccc21	12.6	6.2	1651	1964	0.7	1664	nt	nt	nt
CC(C)CNC(=O)c1cccc(NC(=O)CCc2ccccc2)c1	4.0	4.5	1585	1792	0.5	1464	nt	nt	nt
CC1CCC2C(=O)N(c3ccccc3OC(=O)c3ccccc3F)C(=O)C2C1 (configuration not stated)	6.5	7.8	1730	2122	5.9	1749	nt	nt	nt
CC(C)Cc1c2c([nH]c(=S)c1C#N)CCCC2	10.7	4.4	1622	1994	3.7	1737	nt	nt	nt
CS(=O)(=O)Nc1ccccc1C(=O)NCc1ccco1	1.1	19.8	1638	nt	25.8*	nt	6.5	3.9	5.1
O=C(/C=C/c1ccco1)NC(=S)NNC(=O)c1ccco1	-1.1	5.6	1678	nt	8.3	nt	nt	nt	nt
SMILES	PPARg SRC-1 ag	PPARg SRC2 recr	SRC2 TRFRET art	SRC1 TRFRET art	PPARg SRC-3 ag	SRC3 TRFRET art	PPARg SRC2 ag	PPARg SRC1 ag	PPARg SRC3 ag
CCOC(=O)c1sc2nc(C)n(N)c(=O)c2c1C	8.7	5.8	1780	1913	6.1	1653	nt	nt	nt
CCOc1ccc(/C(O)=C2\C(=O)C(=O)N(c3cc(C)on3)C2c2ccccc2OC)cc1 (configuration not stated)	27.3*	34.0*	2300*	nt	41.6*	nt	35.9*	30.9*	21.8
COCCCNc1oc(-c2cccs2)nc1S(=O)(=O)c1ccc(C)cc1	14.7	-1.8	1478	1713	32.5*	1632	1.5	14.0	15.7
CCOC(=O)c1c(CSc2cccs2)n(C)c2cc(Br)c(O)c(CN(C)C)c12	-8.3	-1.1	1596	1744	0.6	1393	nt	nt	nt
CCOC(=O)c1cc(C(=O)OCC)c(=O)[nH]c1N1CCCCC1	-7.8	-4.7	1530	1785	-3.6	1557	nt	nt	nt
COc1ccc(C2=NN(C(N)=S)C(c3ccccc3)C2)cc1 (configuration not stated)	57.4*	53.3*	2602*	3172*	29.1*	3054*	58.7*	48.1*	41.1*
NC(=O)CSc1ncnc2c1oc1ccccc12	120.1*	110.2*	4661*	nt	153.4*	nt	76.4*	54.6*	53.0*
COC(=O)CCS(=O)(=O)c1nc(-c2ccccc2)cc(C(F)(F)F)n1	21.4*	5.2	1639	nt	8.6	nt	7.5	16.1	11.1
Cn1c(C(=O)N2CCN(Cc3ccc4c(c3)OCO4)CC2)cc2c(=O)n(C)c3ccccc3c21	5.9	6.7	1748	nt	-1.4	nt	nt	nt	nt
O=C1c2ccccc2CC1Sc1nnc(-c2ccncc2)o1 (configuration not stated)	-8.8	0.8	1537	nt	-4.2	nt	nt	nt	nt
CCOC(=O)CSc1nc(N)c(C(=O)Nc2ccc(N(C)C)cc2)s1	21.9*	10.4	1889	nt	4.2	nt	7.2	10.6	5.9
C/C(CC(=O)NC(C)(C)C)=N\NC(N)=S	21.0*	8.8	1781	2014	1.1	1702	6.0	2.4	3.4
Cc1cc(Cl)ccc1OCC(=O)NCCCN1CCOCC1	1.1	-7.1	1601	nt	-19.7	nt	nt	nt	nt
Brc1ccc2nc(-c3c[nH]c4ccccc34)cn2c1	8.8	6.8	1999*	2053	7.9	1691	nt	nt	nt
COc1ccccc1-c1nnc(SC2CCc3ccccc3NC2=O)s1 (configuration not stated)	31.2*	69.0*	2323*	nt	41.7*	nt	48.8*	38.6*	33.0*
Cc1cccn2cc(-c3c[nH]c4ccccc34)nc12	16.4	-0.4	1734	2206	6.2	1746	nt	nt	nt
